{
  "source": "the supplement of paper PMC6853941",
  "note": "A number with no mark means an inactive call.",
  "data": [
    {"tested_on": "MCF10A", "assay": "perturbation Mahalanobis distance of morphological profile vs DMSO controls (Mahalanobis distance (SD units)); higher = stronger morphological change, active = 7 or more", "settings": "screen batch: Batch1_Mahalanobis_Distance; 72 h", "description": "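MCF10A cells were seeded onto drugs dispensed acoustically into 384-well plates, using one dose per drug chosen from its human peak plasma concentration, and incubated for 72 h at 37 °C. Cells were stained for DNA, tubulin and mitochondria and imaged; 78 CellProfiler features were extracted, plate-normalised and compared with DMSO wells.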", "values": [
      {"smiles": "CCCCN1C[C@H](O)[C@@H](O)[C@H](O)[C@H]1CO", "note": "[Miglustat] (92.6 µM)", "perturbation Mahalanobis distance": 2.56},
      {"smiles": "COc1cc(Cc2cnc(N)nc2N)cc(OC)c1OC", "note": "[Trimethoprim] (43.1 µM)", "perturbation Mahalanobis distance": 4.35},
      {"smiles": "CC(=O)Nc1nnc(S(N)(=O)=O)s1", "note": "[Acetazolamide] (90 µM)", "perturbation Mahalanobis distance": 3.52},
      {"smiles": "CCN(CC)C(=S)S", "note": "[Sodium Diethyldithiocarbamate Trihydrate] (10 µM)", "perturbation Mahalanobis distance": 3.67},
      {"smiles": "NS(=O)(=O)Cc1noc2ccccc12", "note": "[Zonisamide] (141.4 µM)", "perturbation Mahalanobis distance": 2.42},
      {"smiles": "CCCCC(F)(F)[C@@]1(O)CC[C@H]2[C@@H](CC(=O)[C@@H]2CCCCCCC(=O)O)O1", "note": "[Lubiprostone] (64 µM)", "perturbation Mahalanobis distance": 2.4},
      {"smiles": "CC(=O)O[C@]1(C(C)=O)CC[C@H]2[C@@H]3CCC4=CC(=O)CCC4=C3[C@@H](c3ccc(N(C)C)cc3)C[C@@]21C", "note": "[Ulipristal Acetate] (3.9 µM)", "perturbation Mahalanobis distance": "9.29 (active)"},
      {"smiles": "C[C@@](N)(Cc1ccc(O)c(O)c1)C(=O)O", "note": "[Methyldopa] (118.4 µM)", "perturbation Mahalanobis distance": 3.81},
      {"smiles": "CNCCCC12CCC(c3ccccc31)c1ccccc12", "note": "[Maprotiline] (10.8 µM)", "perturbation Mahalanobis distance": 3.39},
      {"smiles": "COc1cc(C(=O)NCc2ccc(OCCN(C)C)cc2)cc(OC)c1OC", "note": "[Trimethobenzamide] (257.426.762 µM)", "perturbation Mahalanobis distance": 2.9},
      {"smiles": "CC(C)C1CCC(C(=O)N[C@H](Cc2ccccc2)C(=O)O)CC1", "note": "(stereo partly specified) [Nateglinide] (66.1 µM)", "perturbation Mahalanobis distance": 2.59}
    ]}
  ]
}
